Laboratory results from PubChem BioAssay AID2289 (National Center for Advancing Translational Sciences (NCATS), 2010).
Out of some 340,000 compounds screened, about 3,300 (0.97%) were called active. About 9% were inconclusive and are not listed. Calls follow the shape of the dose curve; as a rule, active = well fitted inhibition curve with a large enough effect; inconclusive = small, poorly fitted or top-dose-only effect, or effect the other way; inactive = flat fitted curve, though single readings scatter. Some of the results follow.

assay: qHTS Assay for Modulators of miRNAs and/or Inhibitors of miR-21; details: HeLa miR-21-FLuc reporter, luciferase luminescence, 48 h; actives lower the signal; also: nearly all actives have a fitted effect of over 55% in size
Source text: MLSCN Grant: 1 R21 NS059478-01 Assay Provider: Qihong Huang, The Wistar Institute NCGC Assay Overview: MicroRNAs (miRNAs) are endogenously encoded small (~20-25 nucleotides), nonprotein-coding RNAs that are involved in post-transcriptional repression of target messenger RNAs (mRNAs) (Le and Hannon, 2004). Estimated to be involved in the regulation of 30% of all protein-coding mRNAs (Filipowicz et al., 2008), miRNAs play a significant role in many biological processes including cellular differentiation and tissue development (Ghildiyal and Zamore, 2009).
NCGC Assay Protocol Summary: Reagents: HeLa cells stably expressing firefly luciferase (FLuc) under the control of a CMV promoter (upstream) and a miR-21 binding sequence directly downstream of the gene. These cells endogenously express miR-21. Control compounds used were compound C3 (provided by collaborator), N6-phenyladenosine (MP Biomedicals, 0215379625), and DMSO. Assay Summary: 6uL of HeLa miR-21-FLuc cells in assay buffer (DMEM, Invitrogen #21063-029; 10% FBS, HyClone #SH30071.03) were dispensed at 2000cells/well (3.3 x 10^5 cells/mL) into Greiner solid-white TC-treated 1536-well plates using a Multidrop Combi (Thermo Fisher Scientific). Plates were incubated for one hour at 37 degree Celsius, 95% humidity, 5% CO2. These assay plates were then treated with 23nL of compound or DMSO using a Kalypsys pin tool, which allows for delivery of a 24-point titration of each compound to the assay plate, with a final compound concentration ranging from approximately 40uM to 5pM. Assay plates were then incubated for 48 hours. After incubation, plates were allowed to come to RT for one hour prior to delivery of 3uL of 3X luciferase detection reagent. After a 15 minute incubation to allow for cell lysis, luciferase activity was measured using a ViewLux CCD imager (PerkinElmer), with an average exposure time of 2-12 seconds. Keywords: NIH Roadmap, MLPCN, MLSMR, qHTS, miR-21, microRNA, firefly luciferase, FLuc.
Potency is read from the fitted curve at half-maximal effect.

Compound | Potency
BrCC1C[n+]2c(SCc3ccccc3)nc3sc4c(c3c2O1)CCCC4 (stereo not given) | 16.5 µM (active)
Cc1nc2ccc(NC(=O)C3COc4ccccc4O3)cc2s1 (stereo not given) | 7.36 µM (active)
CN(C)C(=O)Oc1ccc2c(c1)O/C(=C\c1ccccc1)C2=O | 4.65 µM (active)
Cc1nc2ccc(NC(=O)c3ccc(Cl)s3)cc2s1 | 2.93 µM (active)
CCCCN1CC(O)=C(c2nc3ccccc3s2)C1=N | 6.56 µM (active)
COc1ccc(CNC(=O)c2ccc(C(C)C)cc2)cc1 | 3.29 µM (active)
Cc1cccc(OCCn2c(=O)oc3ccc(C)cc32)c1 | 14.7 µM (active)
O=C(Oc1ccc2cc(Br)ccc2c1)N1CCCCCC1 | 4.14 µM (active)
Nc1nc(SCc2ccc(Cl)cc2Cl)n[nH]1 | 14.7 µM (active)
Cc1ccc(-c2nn(Cc3ccccc3)cc2C=O)cc1 | 6.56 µM (active)
COc1ccccc1N=Nc1c(O)[nH]c(=S)[nH]c1=O | 13.1 µM (active)
CC1CCc2c(sc3nc(CSc4n[nH]c(N)n4)[nH]c(=O)c23)C1 (stereo not given) | 16.5 µM (active)
O=c1c2ccccc2[nH]c(=S)n1-c1ccc2c(c1)OCCO2 | 7.36 µM (active)
COc1ccc(NC(=O)CCCn2c(=O)oc3ccccc32)cc1Cl | 9.27 µM (active)
COc1ccc(-c2n[nH]c(=S)n2-c2ccc3c(c2)OCCO3)cc1OC | 16.5 µM (active)
COc1ccc(-c2cc(=NCC(=O)O)c3ccccc3o2)cc1 | 3.69 µM (active)
c1ccc(CN2CCc3nc4ccccc4cc3C2)cc1 | 14.7 µM (active)
CN(CC(=O)N1CCc2ccccc21)S(=O)(=O)c1cccs1 | 5.85 µM (active)
O=c1c2ccccc2nc(Cc2ccccc2)n1-c1ccccc1 | 5.85 µM (active)
CCN(CC)C(=O)Oc1ccc2cc(Br)ccc2c1 | 11.7 µM (active)
O=C(NNc1c(F)c(F)cc(F)c1F)c1cc2ccccc2oc1=O | 8.26 µM (active)
O=C(NCC(c1cccnc1)N1CCOCC1)Oc1ccccc1 (stereo not given) | 16.5 µM (active)
COC(=O)C(O)(c1ccc(NC(=O)NC2CCCCC2)cc1)C(F)(F)F (stereo not given) | 8.26 µM (active)
CC(=O)Nc1ccccc1C(=O)OCC(=O)c1ccccc1Cl | 14.7 µM (active)
CCCCn1c(O)c(/C(C)=N/NC(=O)Nc2ccccc2)c(=O)[nH]c1=O | 11.7 µM (active)

Compound | Potency
Cc1cnn(-c2cc(Oc3ccccc3)ncn2)c1 | 16.5 µM (active)
O=C(CSCc1ccccc1)Nc1ccc2c(c1)OCO2 | 5.21 µM (active)
Cc1ccc(NN=C2C(=O)OC(C)(C)OC2=O)c(C)c1 | 11.7 µM (active)
Cc1ccnc(SCc2nc3ccccc3s2)n1 | 7.36 µM (active)
Cc1ccc(-c2cc(NC(=O)c3ccccc3)on2)cc1 | 2.93 µM (active)
Cn1nnc2cc(NC(=O)Nc3cccc(Cl)c3)ccc21 | 1.47 µM (active)
Cc1ccc(NC(=O)O/N=C/c2cccc([N+](=O)[O-])c2)cc1 | 16.5 µM (active)
O=C(Nc1nc2c(s1)CCCCCC2)Nc1ccc(F)cc1F | 0.329 µM (active)
Cc1cccc(N=Nc2ccc(N(C)C)cc2)c1 | 2.93 µM (active)
Cc1cc(C(=O)Nc2ccc3c(c2)OCCO3)nn1C(C)(C)C | 5.85 µM (active)
O=c1cc(-c2ccc(O)c(O)c2)oc2cc(O)cc(O)c12 | 3.29 µM (active)
c1ccc2c(CN3CCCCCC3)c[nH]c2c1 | 2.93 µM (active)
Cc1cc(C(=O)Nc2ccccc2)nn1C(C)(C)C | 2.07 µM (active)
COc1ccc(CCN2CCCC(CN(C)C(=O)c3cc(C)oc3C)C2)cc1 (stereo not given) | 4.65 µM (active)
COc1ccc2nc(NC3=NCCN3)sc2c1 | 1.65 µM (active)
Cc1ccc(-c2nc(N3CCOCC3)s[n+]2-c2ccccc2)cc1 | 5.21 µM (active)
CCN(CC)c1ccc(/C=C2\C(=O)NC(=S)N(C)C2=O)o1 | 1.31 µM (active)
Cn1cnc2cc(NC(=O)c3ccc(Cl)cc3)ccc21 | 1.85 µM (active)
COc1ccc(-c2cc(=NCCC(=O)O)c3cc(C)ccc3o2)cc1 | 0.656 µM (active)
O=c1oc2ccccc2n1CCCOc1ccccc1 | 13.1 µM (active)
CN1C(=O)/C(=C/c2ccc(N3CCCCCC3)o2)C(=O)NC1=S | 0.826 µM (active)
c1ccc(-c2nc(N3CCOCC3)s[n+]2-c2ccccc2)cc1 | 13.1 µM (active)
Cc1nc(Cl)sc1C(=O)Nc1ccc2ccccc2c1 | 5.85 µM (active)
CC(C)(C)n1cc(C(=O)c2ccc3ccccc3c2O)cn1 | 0.233 µM (active)
O=C(c1cc(-c2cccc(Cl)c2)on1)N1CCOCC1 | 8.26 µM (active)
